Hits are enriched below; roughly 4.6% of the tested compounds scored in any of these assays.
HSF1 activator: increases HSF-1 driven luciferase reporter signal; NIH3T3-HGL HSF-1 luciferase reporter, MG132, 8 h; 100% = twice DMSO control signal; 1.7% of 300,000 active; activation, % at 9 µM;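 active means mean replicate activation of at least 50% with a set share of replicates each reaching 50%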
HSF1 inh: HSF1 inhibition. NIH3T3-HGL HSE-luciferase, MG132-induced, luminescence 8 h; hits give low values. activity change, negative = inhibition, % at 7.5 µM (by protocol). 0.77% of 300,000 active;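 active means more than half of replicate wells show activity change below -50%, luminescence cut by over half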;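 further: luciferase reports HSF-1 transcriptional activity via heat shock element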
GAA850 FXN act: frataxin GAA850 promoter activation. HEK293 lucGAA850 FXN promoter luciferase reporter, 24 h; percent of 10 µM SAHA response. activation, % at 6 µM. 0.56% of 360,000 active;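 active means activation above the average of all compounds screened plus 3 SD, cutoff fixed separately per campaign, cut at about 7.5% in these data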
AHR activator: activates the human aryl hydrocarbon receptor. P35869. AHR-responsive luciferase reporter cells, luminescence. activation, % at 5 µM. 2.5% of 320,000 active. AID 2796; in the data active means activation above about 47%
Target sequence (P35869 whole entry, looked up): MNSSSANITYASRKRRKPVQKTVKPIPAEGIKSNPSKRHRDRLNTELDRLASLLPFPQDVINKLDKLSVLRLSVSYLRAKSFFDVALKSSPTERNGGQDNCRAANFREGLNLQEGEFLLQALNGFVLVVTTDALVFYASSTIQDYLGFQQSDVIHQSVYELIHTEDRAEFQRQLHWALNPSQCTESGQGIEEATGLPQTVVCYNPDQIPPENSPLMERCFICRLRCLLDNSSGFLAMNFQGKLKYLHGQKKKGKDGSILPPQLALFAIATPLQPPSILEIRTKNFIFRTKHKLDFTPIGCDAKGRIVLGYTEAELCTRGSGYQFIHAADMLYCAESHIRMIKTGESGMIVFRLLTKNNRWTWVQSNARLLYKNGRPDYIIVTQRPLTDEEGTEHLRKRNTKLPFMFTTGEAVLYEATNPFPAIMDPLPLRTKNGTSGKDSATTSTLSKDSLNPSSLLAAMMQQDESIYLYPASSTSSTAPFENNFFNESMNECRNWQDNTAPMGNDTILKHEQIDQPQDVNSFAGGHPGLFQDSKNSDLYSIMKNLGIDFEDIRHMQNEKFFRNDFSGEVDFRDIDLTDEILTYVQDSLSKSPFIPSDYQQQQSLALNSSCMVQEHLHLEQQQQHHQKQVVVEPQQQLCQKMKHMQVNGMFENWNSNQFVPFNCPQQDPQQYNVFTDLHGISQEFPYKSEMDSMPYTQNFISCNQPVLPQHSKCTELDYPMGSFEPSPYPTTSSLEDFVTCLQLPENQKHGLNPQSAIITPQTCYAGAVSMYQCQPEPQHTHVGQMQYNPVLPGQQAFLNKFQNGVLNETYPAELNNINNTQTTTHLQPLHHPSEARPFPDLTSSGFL
Of the large screens only hits and unclear results are named; the others gave an inactive call.

Cc1cc(C(=O)NNS(=O)(=O)c2ccc(F)cc2)nn1C(C)(C)C	HSF1 inh -71.1
CC(C)=C1C2CCC1C1C(=O)N(c3nccs3)C(=O)C21 (configuration not stated)	none
Cc1cc(C)nc(Nc2ncc(O)n2-c2ccc(C)c(C)c2)n1	none
COC(=O)c1ccc(COc2ccccc2/C=C(\C#N)C(=O)Nc2c(C)cc(C)cc2C)cc1	HSF1 activator 93.2
c1ccc(N2CCN(c3cnc4ccccc4n3)CC2)cc1	HSF1 activator 75
COc1ccccc1NC(=O)c1ccc(NC(=O)COC(=O)C2CCCCC2)cc1	none
CN(CCCNC(=O)c1ccc(N2CCCC2=O)cc1)c1ccccc1	none
Cn1cc(/C=C(\C#N)C(=O)Nc2ncc(Cc3ccc(Cl)cc3)s2)c2ccccc21	none
Cc1ccc(NC(=O)O/N=C/c2c(C)nn(C(C)(C)C)c2C)cc1Cl	HSF1 inh -93
Cc1cc(C(C)(C)C)cc(S(=O)(=O)Nc2ccc(O)c(C(=O)O)c2)c1C	none
O=C(/C=C/c1ccc([N+](=O)[O-])cc1)NCc1ccc2c(c1)OCO2	none
COc1ccc2cc(C(=O)C3CCCN(C(=O)c4cncs4)C3)ccc2c1 (configuration not stated)	AHR activator 59.2
O=C(N/N=C/c1ccc(C(F)(F)F)cc1)c1ccc(O)cc1	none
O=C(NCc1cccnc1)Nc1ccccc1	none
COc1ccccc1NC(=O)CN1CCN(CC(=O)Nc2ccc(F)cc2F)CC1	HSF1 activator 69 (no result: AHR activator)
COc1cc(C(=O)N2CCN(S(=O)(=O)c3ccc(F)cc3)CC2)cc(OC)c1OC	none
CC(c1ccco1)N(C(=O)C12CC3CC(CC(C3)C1)C2)c1ccccn1 (configuration not stated)	none
O=C(COc1ccccc1)Nc1c2c(nn1-c1ccccc1)CS(=O)C2 (configuration not stated)	AHR activator 56
CCc1nc(SCC(=O)NC2CC2)c2c(C)c(C)sc2n1	AHR activator 51.9
COc1ccc(-n2c(=S)[nH]c3cc(C(=O)Nc4cccc(C)c4)ccc3c2=O)cc1	none
Oc1ccc(F)cc1-c1cc(-c2ccc3c(c2)OCCO3)n[nH]1	HSF1 activator 105
Cc1nc2ncnn2c(C)c1Cc1c(Cl)cccc1Cl	none
O=C(NCc1ccccc1)C1=C[C@H](c2ccc(C(F)(F)F)cc2)C[C@H](OCc2ccc(CO)cc2)O1	none
CCOC(=O)C(C)(C)N(Cc1ccc(Cl)cc1)S(=O)(=O)c1ccc(Cl)c([N+](=O)[O-])c1	HSF1 activator 66.4 (no result: GAA850 FXN act)
COc1ccc(/C=C\c2onc(C)c2S(=O)(=O)N2CCC(C(=O)NCc3ccco3)CC2)cc1	none
CC(C)CC1c2[nH]c3ccccc3c2CCN1C(=O)c1cnccn1 (configuration not stated)	none (no result: GAA850 FXN act)
CN(Cc1ccon1)Cc1cn[nH]c1-c1ccc(-c2ccccc2)cc1	AHR activator 52
Clc1ccc(N2CCN(c3cnc4ccccc4n3)CC2)cc1	none
CCOCCCN(C(=O)c1snc(C(N)=O)c1N)C(C(=O)NCCC(C)C)c1ccc(F)cc1 (configuration not stated)	HSF1 activator 53
COc1ccccc1CNc1ncc(-c2ccc(F)cc2)n1C	AHR activator 73
COc1ccccc1NC(=O)Nc1nc(CC(=O)Nc2cccc(F)c2)cs1	none
CCn1nc(NC(=O)CC(C)C)c2cc3ccc(C)cc3nc21	none
CC(C)(C)C(=O)N(CCN(C(=O)C(C)(C)C)c1ccccc1)c1ccccc1	none
COc1ccc(-n2c(=S)[nH]c3cc(C(=O)NC4CCCCC4)ccc3c2=O)c(OC)c1	HSF1 activator 60
CCCCn1nc(NC(=O)c2cccs2)c2cc3cc(OC)ccc3nc21	AHR activator 50.0
Oc1ccccc1-c1cc(-c2ccc(F)cc2)n[nH]1	AHR activator 74
O=C(CSc1ccc([N+](=O)[O-])cc1)OCC(=O)N1CCCC1=O	none (no result: HSF1 activator, HSF1 inh)
O=C(CCCSc1nc2ccccc2s1)NCc1ccc2c(c1)OCO2	AHR activator 50
CN(C)S(=O)(=O)c1ccc(Cl)c(C(=O)NCCNC(=O)c2cc(S(=O)(=O)N(C)C)ccc2Cl)c1	none
COCCNc1nnc(SCC(=O)NC(=O)c2ccc(Cl)cc2)s1	none (no result: HSF1 activator, HSF1 inh, AHR activator)
CN(C)c1ccc(C(=O)/C=C/c2ccco2)cc1	HSF1 activator 68
COCCCNCC#CCOc1ccc(OC)cc1	none
Cc1cccc(NC(=O)C2CCN(S(=O)(=O)c3ccc4ccccc4c3)CC2)n1	none
OCCC1CN(Cc2c(O)ccc3ccccc23)CCN1CCc1ccccc1 (configuration not stated)	HSF1 activator 216
O=C(OCn1nnc2ccccc2c1=O)c1cccnc1Cl	none (no result: HSF1 activator, HSF1 inh)
CCn1c(O)c(C=Nc2ccccc2)oc1=S	HSF1 inh -67.2
NCCc1nnc(SCc2ccc(F)cc2)o1	HSF1 activator 64
CC(=O)c1c(C)[nH]c(C(=O)Nc2ccc(C)cc2Br)c1C	AHR activator 52
O=C(CSc1nnc2ccc(-c3cccnc3)nn12)Nc1ccc(F)cc1	AHR activator 61
O=C(CSc1ccc(F)cc1)Nc1ccc(Br)cc1	HSF1 activator 102
